A selection: hits, their analogues and other compounds. The true share with any hit is near 3.5%.
Pf apPOL block: Pf-apPOL inhibitors, biochemical, fluorescence; Recombinant Pf-apPOL, molecular beacon fluorescence, 1.5 h; 210,000 compounds, 0.25% hits; AID 1794808, 2022; Plasmodium falciparum apicoplast DNA polymerase (apPOL); inhibition, % at 10 µM
mHTT-CaM PPI inh: mutant huntingtin-calmodulin interaction inhibitors – biochemical, AlphaScreen, primary screen | 190,000 compounds, 3.6% hits | AID 1671202, 2021 | inhibition, % at 15 µM | AlphaScreen His-mHTT/GST-CaM binding, luminescence | P42858;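 also: 0% = both proteins with DMSO and 100% = one protein alone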
Target sequence (P42858 whole entry, looked up, stated change not applied): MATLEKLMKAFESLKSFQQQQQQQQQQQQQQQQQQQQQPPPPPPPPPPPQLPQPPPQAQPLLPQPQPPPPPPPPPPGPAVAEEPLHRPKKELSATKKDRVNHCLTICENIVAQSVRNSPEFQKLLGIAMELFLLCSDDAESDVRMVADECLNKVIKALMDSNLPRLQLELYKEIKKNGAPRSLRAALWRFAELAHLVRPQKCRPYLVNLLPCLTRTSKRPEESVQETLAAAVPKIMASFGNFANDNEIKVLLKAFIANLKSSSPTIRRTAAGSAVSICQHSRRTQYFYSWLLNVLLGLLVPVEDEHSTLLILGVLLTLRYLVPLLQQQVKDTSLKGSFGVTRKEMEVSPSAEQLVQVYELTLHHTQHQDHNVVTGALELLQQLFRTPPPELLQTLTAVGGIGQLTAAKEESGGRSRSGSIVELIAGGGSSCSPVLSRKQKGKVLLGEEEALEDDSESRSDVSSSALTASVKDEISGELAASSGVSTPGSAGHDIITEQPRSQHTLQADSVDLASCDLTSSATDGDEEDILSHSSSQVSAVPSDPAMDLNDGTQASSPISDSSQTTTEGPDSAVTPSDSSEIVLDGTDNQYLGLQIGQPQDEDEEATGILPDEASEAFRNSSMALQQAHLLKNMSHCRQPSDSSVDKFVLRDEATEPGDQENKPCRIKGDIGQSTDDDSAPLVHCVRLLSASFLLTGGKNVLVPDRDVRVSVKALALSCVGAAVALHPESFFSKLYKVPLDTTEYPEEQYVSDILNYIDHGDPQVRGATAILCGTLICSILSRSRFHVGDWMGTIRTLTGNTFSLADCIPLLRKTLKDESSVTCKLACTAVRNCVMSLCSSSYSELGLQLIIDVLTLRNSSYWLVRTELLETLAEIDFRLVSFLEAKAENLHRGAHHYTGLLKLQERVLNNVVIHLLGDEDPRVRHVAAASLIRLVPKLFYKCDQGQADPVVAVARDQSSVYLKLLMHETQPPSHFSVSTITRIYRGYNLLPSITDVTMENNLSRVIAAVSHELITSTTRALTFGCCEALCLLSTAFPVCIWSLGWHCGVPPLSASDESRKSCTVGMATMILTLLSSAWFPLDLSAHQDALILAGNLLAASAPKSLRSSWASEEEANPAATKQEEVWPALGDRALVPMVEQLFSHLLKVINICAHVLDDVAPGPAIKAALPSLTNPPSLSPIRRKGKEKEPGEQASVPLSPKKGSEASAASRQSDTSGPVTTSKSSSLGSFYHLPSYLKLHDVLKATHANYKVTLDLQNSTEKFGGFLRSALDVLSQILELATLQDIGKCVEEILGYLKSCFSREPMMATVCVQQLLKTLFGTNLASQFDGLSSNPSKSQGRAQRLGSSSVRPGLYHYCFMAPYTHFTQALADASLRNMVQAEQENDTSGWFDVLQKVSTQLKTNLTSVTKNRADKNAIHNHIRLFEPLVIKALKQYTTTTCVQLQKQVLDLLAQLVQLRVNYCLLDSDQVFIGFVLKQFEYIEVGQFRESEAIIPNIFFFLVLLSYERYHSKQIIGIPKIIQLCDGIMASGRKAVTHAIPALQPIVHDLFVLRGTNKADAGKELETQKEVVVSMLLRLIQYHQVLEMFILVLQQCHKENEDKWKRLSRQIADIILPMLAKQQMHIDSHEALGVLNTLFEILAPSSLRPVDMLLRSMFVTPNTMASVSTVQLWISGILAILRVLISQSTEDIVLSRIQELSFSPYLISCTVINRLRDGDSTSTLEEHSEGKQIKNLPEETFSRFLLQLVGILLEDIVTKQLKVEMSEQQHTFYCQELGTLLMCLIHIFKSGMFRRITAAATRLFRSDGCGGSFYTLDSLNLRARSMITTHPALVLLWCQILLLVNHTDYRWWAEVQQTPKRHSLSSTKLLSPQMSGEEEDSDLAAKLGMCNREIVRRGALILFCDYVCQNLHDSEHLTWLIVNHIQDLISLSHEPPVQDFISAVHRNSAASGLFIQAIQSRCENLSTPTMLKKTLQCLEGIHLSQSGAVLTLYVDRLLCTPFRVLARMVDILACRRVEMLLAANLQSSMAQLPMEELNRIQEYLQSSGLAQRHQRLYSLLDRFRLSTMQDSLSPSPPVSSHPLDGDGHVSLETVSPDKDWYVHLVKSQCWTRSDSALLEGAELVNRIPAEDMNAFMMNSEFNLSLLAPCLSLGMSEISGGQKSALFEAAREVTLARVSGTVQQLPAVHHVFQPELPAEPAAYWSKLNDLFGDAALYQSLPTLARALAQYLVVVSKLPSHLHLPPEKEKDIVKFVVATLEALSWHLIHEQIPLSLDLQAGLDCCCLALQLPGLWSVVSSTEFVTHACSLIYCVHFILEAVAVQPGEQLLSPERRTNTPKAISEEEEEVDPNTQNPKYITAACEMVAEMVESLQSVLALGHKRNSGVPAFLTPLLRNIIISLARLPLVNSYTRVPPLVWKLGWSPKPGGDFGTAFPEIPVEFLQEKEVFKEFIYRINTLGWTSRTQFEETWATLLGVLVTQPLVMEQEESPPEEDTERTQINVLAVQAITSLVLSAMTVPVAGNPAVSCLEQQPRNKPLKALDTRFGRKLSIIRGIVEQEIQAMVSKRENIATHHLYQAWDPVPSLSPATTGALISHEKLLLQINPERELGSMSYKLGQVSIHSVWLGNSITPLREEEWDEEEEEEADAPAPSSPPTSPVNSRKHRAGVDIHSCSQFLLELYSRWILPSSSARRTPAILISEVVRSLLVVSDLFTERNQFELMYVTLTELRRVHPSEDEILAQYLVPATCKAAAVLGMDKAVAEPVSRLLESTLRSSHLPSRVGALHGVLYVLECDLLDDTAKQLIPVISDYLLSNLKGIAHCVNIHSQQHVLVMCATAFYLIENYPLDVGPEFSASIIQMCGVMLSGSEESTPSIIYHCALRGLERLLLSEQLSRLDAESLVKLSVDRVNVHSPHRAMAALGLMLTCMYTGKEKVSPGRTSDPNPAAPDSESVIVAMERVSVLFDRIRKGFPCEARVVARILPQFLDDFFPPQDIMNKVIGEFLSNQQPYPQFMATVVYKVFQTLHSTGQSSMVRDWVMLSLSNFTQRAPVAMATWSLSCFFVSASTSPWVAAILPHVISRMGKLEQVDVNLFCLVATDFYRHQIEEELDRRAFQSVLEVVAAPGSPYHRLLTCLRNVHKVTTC
Active calls of the source: *; x = no result shown; ! = a repeat was not active. Rule as the data show it: active = inhibition above about 50%; inactive = the rest.

SMILES	Pf apPOL block	mHTT-CaM PPI inh
c1ccc(-c2cccc(-c3ccccn3)n2)nc1	x	100*
O=C(c1ccc(Cl)cc1Cl)N1CCCc2ccccc21	-3	-20
c1ccc2c(N3CCN(c4ncnc5ccccc45)CC3)ncnc2c1	57*	-4
COc1cc(C=C2SC(=S)N(CCCCC(C(=O)O)N3C(=O)C(=Cc4ccc(O)c(OC)c4)SC3=S)C2=O)ccc1O (stereo unspecified)	62*	49
Cc1ccc(S(=O)(=O)N=C2C=C(NS(=O)(=O)c3ccccc3)C(=O)c3ccccc32)cc1	5	66*
O=C(NCc1ccc2c(c1)OCO2)c1cn2cc(Cl)ccc2n1	-9	3
Cc1noc(C)c1S(=O)(=O)N1CCc2[nH]ncc2C1	0	3
O=C(Nc1ccc(-c2nc3ccccc3s2)cc1)c1ccccc1F	2	5
CC(=O)N1CCc2ccccc2C1C(=O)N1CCN(c2ccc(C)cc2)CC1 (stereo unspecified)	-1	44
CC1(C)C(C=C(Cl)Cl)C1C(=O)Nc1ccc([N+](=O)[O-])cc1 (stereo unspecified)	-6	99*
CCSC1=C(C#N)C2(CCCC2)C(C#N)=C(N)N1	2	2
O=C(CSc1nnc(COc2ccccc2)o1)N1CCN(c2ccccc2)CC1	-2	13
CCOc1ccc(C(=O)Nc2ccc(Nc3ccc(-n4cccn4)nn3)cc2)cc1OCC	-7	88*
Oc1ccccc1N=CC=Nc1ccccc1O	0	x
CC(C)c1cc(C2CCCN2C(=O)c2cccc(C(F)(F)F)c2)no1 (stereo unspecified)	2	10
Clc1cc(-c2ccccn2)nc(-c2ccccn2)c1	x	76*
Cc1cccc(Nc2c([N+](=O)[O-])cc([N+](=O)[O-])c3cccnc23)c1	-4	33
Cc1ccc(NC(=O)C2CC(=O)N(CCc3c[nH]c4ccc(F)cc34)C2)c(C)c1 (stereo unspecified)	-2	8
COc1ccc(C2=C(CN(C)C)C(c3ccccc3)c3ccccc3O2)cc1 (stereo unspecified)	0	71*
Cn1cc(C(=O)NCCN2CCOCC2)c2cccnc21	0	-8
O=C(c1cccnc1N1CCNC(c2ccccc2)C1)N1CCC(Cc2ccccc2)CC1 (stereo unspecified)	12	73*
Cc1cc(C)n2nc(SC(C)C(=O)NCc3ccccc3Cl)nc2n1 (stereo unspecified)	60*	-1
O=C(c1ccc(NCc2ccc(Cl)cc2)c([N+](=O)[O-])c1)N1CC2CC(C1)c1cccc(=O)n1C2 (stereo unspecified)	1	38
Cc1ccc(-n2nc3c(c2NC(=O)c2ccco2)CSC3)cc1	-4	33
O=C(Nc1cccc(Cl)c1)N1CCC2(CC1)Nc1cc(F)ccc1-n1cccc12	1	94*
SMILES	Pf apPOL block	mHTT-CaM PPI inh
Cc1cccc(NC(=O)c2cn(-c3ccc(Cl)cc3)c(=O)c3ccccc23)n1	-8	-2
CCOc1cc(C(=O)Nc2ccc(N3CCCC3)cc2)cc(OCC)c1OCC	-8	79*
Cc1cc(C)c(OCc2cn(CC(=O)c3ccc(O)cc3)nn2)c(C)c1	7	2
CC(C)(C)n1nc2c(c1NC(=O)c1cc([N+](=O)[O-])ccc1Cl)CSC2	-1	11
O=C(Cn1nc(S(=O)(=O)c2ccccc2)ccc1=O)Nc1ccc2c(c1)OCO2	1	3
Cc1c(C(=O)Oc2ccc(Cl)cc2)sc2nc(-c3ccc(Cl)cc3)nn12	-7	x
CCOC(=O)c1csc(C2COc3ccccc3O2)n1 (stereo unspecified)	-8	x
Cc1cccc(N2CC(C(=O)NCc3ccccn3)CC2=O)c1 (stereo unspecified)	-14	61*
O=S(=O)(Nc1ccc(N2CCOCC2)cc1)c1ccc(Cl)cc1	-2	7
c1ccc(C2=NNC(c3ccccc3)=NN2)cc1	99*!	24
COc1ccc(C2C3=C(CCCC3=O)NC3=C2C(=O)c2ccccc23)cc1 (stereo unspecified)	-2	61*
CCN1CCN(C/C=C/c2ccccc2[N+](=O)[O-])CC1	-7	1
COc1ccc2c(c1)OC(=Cc1ccccc1F)C2=O	-4	3
Cc1ccc(-c2nc(C(=O)Nc3ccc(F)cc3)cs2)n1C	2	58*
O=C1[C@H](Cc2ccccc2)NC/C=C\C[C@H](c2ccc(Cl)cc2)N1Cc1ccc(Cl)cc1	-6	99*
Cc1ccc(-c2ccc(C=O)o2)c(Br)c1	-7	-8
COc1ccc(-c2coc3c2c(C)cc2oc(=O)c4c(c23)CCC4)cc1	86*	4
CCSC1=NC(=O)/C(=C2\C=Cc3ccccc3N2CC)S1	-17	49
C=CCSc1nnc2c(n1)OC(c1ccc(OC)c(OC)c1)N(C(C)=O)c1ccccc1-2 (stereo unspecified)	-54	25
O=c1/c(=C/c2ccc(Br)c([N+](=O)[O-])c2)sc2nc3ccccc3n12	2	-6
CCCC1c2cccn2CCN1C(=O)Nc1ccc(F)c(Cl)c1 (stereo unspecified)	-2	83*
COc1ccc2cc(C(=O)NC(C)=O)c(=Nc3ccccc3)oc2c1	-3	2
Cc1ccc(NC(=O)N2CCC3(CC2)Nc2cc(F)ccc2-n2cccc23)cc1C	32	54*
Cc1csc(=NC(=O)c2ccccc2)n1Cc1ccco1	0	6
CCSc1nnc(NC(=O)c2cc(Cl)ccc2OC)s1	-3	0
SMILES	Pf apPOL block	mHTT-CaM PPI inh
CC(C)CC1C(=O)N(Cc2cn(CCC3OCCO3)nn2)CCS(=O)(=O)N1Cc1ccc(-c2ccc(F)cc2)cc1 (stereo unspecified)	-7	68*
Cc1ccccc1N=C1Nc2cc(Cl)c(Cl)cc2N[C@]12C[C@H]1CCCC(=O)N3CC[C@@H](C2)[C@@H]13	-8	86*
COc1cccc(C2CC(c3ccc(Br)cc3)=NN2C(=O)c2ccncc2)c1OC (stereo unspecified)	-5	61*
CCN(CC)S(=O)(=O)c1cc(C(=O)O)c(Cl)cc1Cl	-4	-10
O=C(NCCN1CCCC1)C1CCC(=O)N1Cc1ccccc1Cl (stereo unspecified)	-22	-2
O=C(CSc1ccc(F)cc1)Nc1nnc(C2CC(=O)N(c3ccccc3)C2)o1 (stereo unspecified)	4	21
COc1ccc(-c2ccc(/C=C/c3cc(C(F)(F)F)[nH]c(=O)n3)o2)cc1Cl	7	99*
O=S(=O)(CC1NCc2ccccc21)NCCc1ccccc1 (stereo unspecified)	-18	41
COc1ccc(C)cc1NS(=O)(=O)CC(C)C	-4	6
Cc1cc(NCc2ccccn2)n2c(nc3ccccc32)c1C#N	-4	-10
Cc1ccc(OCCCC(=O)Nc2ccc(S(=O)(=O)Nc3nc(C)cc(C)n3)cc2)cc1	6	13
O=C(NC(Nc1ccccc1)C(Cl)(Cl)Cl)c1ccc(F)cc1 (stereo unspecified)	-4	-9
CCN(CC)CCCNC(=O)CC1CCN(C(=O)c2ccc(C)cc2)CC1	-2	6
O=C(OCc1cc(-c2ccc(F)cc2F)on1)c1ccc(=O)oc1	81*	100*
CC1(C)Nc2ccccc2C(=O)N1c1ccc(Br)cc1	0	-6
O=C1OC2(CCCC2)OC(=O)C1=Cc1c[nH]c2ccccc12	-16	7

Screens from PubChem BioAssay.
